Assay results taken from the supplement of paper PMC10849652.
The full data set covers some 7,900 targets. This sample favours those with a hit. About 0.6% of all pairs of compound and target were hits.

Key:
Assay in all cases: log2 fold change, soluble protein after heating vs DMSO (PISA); higher = thermal stabilisation; K562 cells, 10 uM, 30 min; active = over 0.2 and 3.5 SD of the protein, either way, in both replicates (recomputed)
[1] = compound: C1=CC=C(C=C1)[C@H](COC2=CC3=C(C=C2)NC(=O)N3)NC(=O)C4=CC=CN(C4=O)CC5=CC(=C(C=C5)F)F
Method in brief: (§1)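 K562 cells at 2×10^6 cells/mL were given 10 μM compound for 30 min. Aliquots then went through 3 min of heating across 48°C-58°C, were pooled, and were extracted in PBS with 0.5% NP-40 at 4°C, and the supernatant after 21,000xg for 90 min was quantified by TMTpro 16plex LC-MS/MS with channel sums equalised. Thermal stability relative to control samples, from duplicates, is given as log2 fold change.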

[2] = compound: CC1=C(SC2=C1C(=N[C@H](C3=NN=C(N32)C)CC(=O)N)C4=CC=C(C=C4)Cl)C
Method in brief: as §1

[3] = compound: CC1=C2C(=CC=C1)N=C(N(C2=O)C3=CC=CC=C3C)CN4C=NC5=C(N=CN=C54)N
Method in brief: as §1

[4] = compound: Cc1sc2c(c1C)C(c1ccc(Cl)cc1)=N[C@@H](CC(=O)OC(C)(C)C)c1nnc(C)n1-2
Method in brief: as §1

[5] = compound: c1ccc([C@@H]2C[C@H]2NC2CCNCC2)cc1
Method in brief: as §1

Measured: log2 fold change

MRPS6 (UniProt P82932)
inactive: [1] -0.084 | [2] 0.012 | [3] 0.052 | [4] 0.052 | [5] -0.022

NUDT21 (UniProt O43809)
UniProt O43809, sequence (O43809 whole entry, looked up): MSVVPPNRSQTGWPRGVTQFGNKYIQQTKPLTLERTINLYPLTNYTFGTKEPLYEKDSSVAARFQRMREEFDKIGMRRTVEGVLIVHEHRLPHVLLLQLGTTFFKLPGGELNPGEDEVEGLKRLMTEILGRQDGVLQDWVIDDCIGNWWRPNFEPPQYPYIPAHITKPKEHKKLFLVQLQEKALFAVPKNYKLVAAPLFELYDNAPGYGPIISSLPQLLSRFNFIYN
inactive: [1] 0.013 | [2] 0.021 | [3] 0.011 | [4] -0.01 | [5] 0.001

NEU1 (UniProt Q99519)
inactive: [1] -0.116 | [2] 0.004 | [3] 0.047 | [4] -0.043 | [5] -0.025

NMD3 (UniProt Q96D46)
UniProt Q96D46, sequence (Q96D46 whole entry, looked up): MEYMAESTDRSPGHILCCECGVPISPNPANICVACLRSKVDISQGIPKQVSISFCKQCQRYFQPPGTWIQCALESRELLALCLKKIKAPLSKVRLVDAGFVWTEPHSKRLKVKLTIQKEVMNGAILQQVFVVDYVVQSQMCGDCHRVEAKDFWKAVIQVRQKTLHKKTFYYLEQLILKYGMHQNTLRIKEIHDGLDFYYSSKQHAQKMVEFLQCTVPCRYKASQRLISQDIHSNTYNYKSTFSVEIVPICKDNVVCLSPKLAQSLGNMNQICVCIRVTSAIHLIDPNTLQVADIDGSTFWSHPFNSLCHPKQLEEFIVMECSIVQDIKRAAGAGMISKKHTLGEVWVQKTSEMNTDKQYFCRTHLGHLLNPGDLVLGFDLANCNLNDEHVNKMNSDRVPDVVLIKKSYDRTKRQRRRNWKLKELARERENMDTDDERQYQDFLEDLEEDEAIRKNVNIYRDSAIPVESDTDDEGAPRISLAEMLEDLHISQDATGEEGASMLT
inactive: [1] -0.046 | [2] 0.049 | [3] 0.01 | [4] -0.02 | [5] -0.11

MLST8 (UniProt Q9BVC4)
UniProt Q9BVC4, sequence (Q9BVC4 whole entry, looked up): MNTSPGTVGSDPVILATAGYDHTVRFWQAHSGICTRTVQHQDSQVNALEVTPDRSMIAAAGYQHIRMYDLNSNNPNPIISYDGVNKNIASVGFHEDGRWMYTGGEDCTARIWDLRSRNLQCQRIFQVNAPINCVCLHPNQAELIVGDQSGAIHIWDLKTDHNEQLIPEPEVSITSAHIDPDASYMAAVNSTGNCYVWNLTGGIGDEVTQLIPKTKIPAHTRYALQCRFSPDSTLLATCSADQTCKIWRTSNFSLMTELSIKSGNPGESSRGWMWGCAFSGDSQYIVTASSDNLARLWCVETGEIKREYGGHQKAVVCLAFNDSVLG
inactive: [1] -0.038 | [2] 0.062 | [3] 0.082 | [4] -0.05 | [5] -0.071

MRPS25 (UniProt P82663)
inactive: [1] -0.002 | [2] -0.05 | [3] -0.067 | [4] 0.059 | [5] 0.014

MT-ND2 (UniProt P03891)
UniProt P03891, sequence (P03891 whole entry, looked up): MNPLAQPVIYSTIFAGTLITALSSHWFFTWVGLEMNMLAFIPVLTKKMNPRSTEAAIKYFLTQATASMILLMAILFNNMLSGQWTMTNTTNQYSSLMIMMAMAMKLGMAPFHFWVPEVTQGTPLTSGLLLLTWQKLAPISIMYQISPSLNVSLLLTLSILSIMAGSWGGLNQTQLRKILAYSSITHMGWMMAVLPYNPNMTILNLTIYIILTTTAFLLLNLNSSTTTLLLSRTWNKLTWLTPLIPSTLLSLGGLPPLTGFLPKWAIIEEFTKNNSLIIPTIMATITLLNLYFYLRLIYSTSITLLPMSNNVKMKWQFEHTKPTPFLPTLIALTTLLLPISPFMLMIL
inactive: [1] 0.023 | [2] 0.123 | [3] -0.118 | [4] -0.03 | [5] -0.003

NACC1 (UniProt Q96RE7)
UniProt Q96RE7, sequence (Q96RE7 whole entry, looked up): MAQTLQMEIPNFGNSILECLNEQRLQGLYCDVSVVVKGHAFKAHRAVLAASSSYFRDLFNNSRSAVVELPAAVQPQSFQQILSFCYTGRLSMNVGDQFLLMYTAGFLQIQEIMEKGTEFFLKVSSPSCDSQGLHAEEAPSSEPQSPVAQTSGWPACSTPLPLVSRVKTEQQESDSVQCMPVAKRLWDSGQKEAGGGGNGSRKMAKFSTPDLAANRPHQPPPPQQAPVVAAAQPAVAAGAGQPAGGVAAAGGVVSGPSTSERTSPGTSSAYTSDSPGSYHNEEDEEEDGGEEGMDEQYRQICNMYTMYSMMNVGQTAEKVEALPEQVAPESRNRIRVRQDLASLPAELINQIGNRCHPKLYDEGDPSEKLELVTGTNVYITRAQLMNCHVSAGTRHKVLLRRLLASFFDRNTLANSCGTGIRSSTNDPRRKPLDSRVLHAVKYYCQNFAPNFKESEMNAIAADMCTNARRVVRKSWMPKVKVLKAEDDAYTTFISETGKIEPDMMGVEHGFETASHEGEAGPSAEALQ
inactive: [1] -0.029 | [2] 0.039 | [3] 0.092 | [4] -0.037 | [5] -0.015

NUP160 (UniProt Q12769)
UniProt Q12769, sequence (Q12769 whole entry, looked up): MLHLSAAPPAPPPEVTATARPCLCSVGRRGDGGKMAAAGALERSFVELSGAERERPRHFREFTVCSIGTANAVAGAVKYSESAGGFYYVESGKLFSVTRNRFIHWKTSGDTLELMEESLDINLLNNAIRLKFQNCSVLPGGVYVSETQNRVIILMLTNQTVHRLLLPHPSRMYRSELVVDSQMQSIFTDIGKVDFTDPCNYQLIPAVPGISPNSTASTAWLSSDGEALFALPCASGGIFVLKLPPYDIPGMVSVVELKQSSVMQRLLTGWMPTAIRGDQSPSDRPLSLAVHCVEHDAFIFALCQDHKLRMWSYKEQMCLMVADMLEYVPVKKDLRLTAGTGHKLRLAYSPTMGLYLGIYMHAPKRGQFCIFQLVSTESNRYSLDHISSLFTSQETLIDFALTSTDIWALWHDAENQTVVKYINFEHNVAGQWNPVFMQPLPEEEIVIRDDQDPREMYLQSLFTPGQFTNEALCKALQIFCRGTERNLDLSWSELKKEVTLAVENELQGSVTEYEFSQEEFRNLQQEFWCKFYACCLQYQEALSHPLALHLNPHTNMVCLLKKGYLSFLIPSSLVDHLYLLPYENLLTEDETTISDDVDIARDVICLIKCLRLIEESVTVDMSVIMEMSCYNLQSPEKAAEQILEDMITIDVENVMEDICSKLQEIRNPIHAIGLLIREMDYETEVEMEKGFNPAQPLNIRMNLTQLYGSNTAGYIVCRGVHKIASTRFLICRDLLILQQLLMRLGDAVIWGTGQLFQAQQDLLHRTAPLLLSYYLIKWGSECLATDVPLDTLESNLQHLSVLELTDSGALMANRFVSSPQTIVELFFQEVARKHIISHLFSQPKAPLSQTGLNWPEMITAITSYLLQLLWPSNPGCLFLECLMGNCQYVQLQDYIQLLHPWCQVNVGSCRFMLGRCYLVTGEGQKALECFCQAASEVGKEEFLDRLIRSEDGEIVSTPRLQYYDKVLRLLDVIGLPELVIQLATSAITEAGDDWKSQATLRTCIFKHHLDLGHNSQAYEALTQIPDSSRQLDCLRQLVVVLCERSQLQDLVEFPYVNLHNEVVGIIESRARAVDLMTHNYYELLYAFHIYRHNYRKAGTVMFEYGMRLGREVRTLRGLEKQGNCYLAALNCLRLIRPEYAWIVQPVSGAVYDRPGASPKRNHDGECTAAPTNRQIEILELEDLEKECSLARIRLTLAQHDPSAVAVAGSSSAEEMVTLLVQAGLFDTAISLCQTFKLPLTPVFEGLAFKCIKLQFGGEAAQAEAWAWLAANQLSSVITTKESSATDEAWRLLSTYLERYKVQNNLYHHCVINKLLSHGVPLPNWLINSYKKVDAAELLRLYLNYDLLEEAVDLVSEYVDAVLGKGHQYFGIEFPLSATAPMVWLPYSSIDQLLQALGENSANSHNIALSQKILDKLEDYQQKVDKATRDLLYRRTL
inactive: [1] -0.013 | [2] 0.043 | [3] 0.038 | [4] 0.014 | [5] 0.044
